# Assays:
# Experiment in all cases: DAPPL (digital affinity profiling via proximity ligation, sequencing); 10 mM Tris-HCl pH 7.5, 50 mM NaCl, 1 mM DTT, 4% glycerol, room temperature, 30 min; GST-TFs on glutathione beads, 16-mer random dsDNA library, 0.1% formaldehyde crosslink after washing; high values mean tight binding
# FLI1 = biological target: T1, FLI1 (Homo sapiens, UniProt Q01543 1-452); conditions: protein: recombinant; tags: N-terminal GST; dsDNA, one strand shown
# T1 sequence: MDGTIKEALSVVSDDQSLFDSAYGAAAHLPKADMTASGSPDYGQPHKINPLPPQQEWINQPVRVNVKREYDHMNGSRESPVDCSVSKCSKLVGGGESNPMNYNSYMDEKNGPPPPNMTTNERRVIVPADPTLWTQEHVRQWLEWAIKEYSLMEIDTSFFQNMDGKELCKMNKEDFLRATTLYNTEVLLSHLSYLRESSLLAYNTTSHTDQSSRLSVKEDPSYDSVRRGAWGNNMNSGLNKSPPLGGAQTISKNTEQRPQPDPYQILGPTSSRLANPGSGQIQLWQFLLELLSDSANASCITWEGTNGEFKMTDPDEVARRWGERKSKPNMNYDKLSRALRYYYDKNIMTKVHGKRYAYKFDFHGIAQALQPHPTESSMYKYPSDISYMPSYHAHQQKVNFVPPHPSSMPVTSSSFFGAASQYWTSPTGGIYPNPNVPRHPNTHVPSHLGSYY
# Outline: (§1)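 Human transcription factors carrying a GST fusion were produced in yeast, bound to glutathione beads, tagged with DNA barcodes and pooled together with a tag-only sample. Each pool was held with 200 nmole of a random double-stranded 16-mer DNA library in Tris/NaCl/DTT/glycerol buffer for 30 min at room temperature, then washed, crosslinked in 0.1% formaldehyde, proximity-ligated with BsaI/T4 ligase (1 h, 37 °C), PCR-amplified and sequenced on an Illumina NextSeq500. Binding signal is the read frequency of each hexamer for a given factor divided by its frequency in the tag-only sample.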
# ELK1 = biological target: T2, ELK1 (Homo sapiens, UniProt P19419 1-428); conditions: protein: recombinant; tags: N-terminal GST; dsDNA, one strand shown
# T2 sequence: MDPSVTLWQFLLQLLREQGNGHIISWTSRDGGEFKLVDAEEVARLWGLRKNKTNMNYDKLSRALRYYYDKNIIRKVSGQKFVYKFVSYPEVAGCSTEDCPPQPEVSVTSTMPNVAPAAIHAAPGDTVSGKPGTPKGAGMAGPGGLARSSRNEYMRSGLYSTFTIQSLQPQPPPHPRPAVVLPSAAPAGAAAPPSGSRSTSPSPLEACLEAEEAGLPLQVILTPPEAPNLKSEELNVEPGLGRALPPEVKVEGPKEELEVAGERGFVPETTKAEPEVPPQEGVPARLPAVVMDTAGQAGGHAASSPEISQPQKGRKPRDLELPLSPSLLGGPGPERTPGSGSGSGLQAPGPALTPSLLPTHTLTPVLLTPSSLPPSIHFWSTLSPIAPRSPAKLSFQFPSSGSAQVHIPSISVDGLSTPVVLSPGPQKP
# Outline: as §1
# GABPA = biological target: T3, GABPA (Homo sapiens, UniProt Q06546 1-454); conditions: protein: recombinant; tags: N-terminal GST; dsDNA, one strand shown
# T3 sequence: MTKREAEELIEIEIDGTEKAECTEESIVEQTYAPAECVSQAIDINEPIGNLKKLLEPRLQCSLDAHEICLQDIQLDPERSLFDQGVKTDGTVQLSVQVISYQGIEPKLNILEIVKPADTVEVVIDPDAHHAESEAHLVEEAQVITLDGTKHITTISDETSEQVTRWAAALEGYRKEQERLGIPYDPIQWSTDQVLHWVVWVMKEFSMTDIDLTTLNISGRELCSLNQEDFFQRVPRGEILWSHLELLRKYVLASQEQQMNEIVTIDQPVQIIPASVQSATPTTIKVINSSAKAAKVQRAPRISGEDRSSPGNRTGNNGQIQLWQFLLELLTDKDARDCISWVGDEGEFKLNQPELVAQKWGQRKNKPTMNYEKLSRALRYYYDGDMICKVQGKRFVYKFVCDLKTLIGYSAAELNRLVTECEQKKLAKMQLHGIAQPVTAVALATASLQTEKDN
# Outline: as §1
# ERG = biological target: T4, ERG (Homo sapiens, UniProt P11308 1-479); conditions: protein: recombinant; tags: N-terminal GST; dsDNA, one strand shown
# T4 sequence: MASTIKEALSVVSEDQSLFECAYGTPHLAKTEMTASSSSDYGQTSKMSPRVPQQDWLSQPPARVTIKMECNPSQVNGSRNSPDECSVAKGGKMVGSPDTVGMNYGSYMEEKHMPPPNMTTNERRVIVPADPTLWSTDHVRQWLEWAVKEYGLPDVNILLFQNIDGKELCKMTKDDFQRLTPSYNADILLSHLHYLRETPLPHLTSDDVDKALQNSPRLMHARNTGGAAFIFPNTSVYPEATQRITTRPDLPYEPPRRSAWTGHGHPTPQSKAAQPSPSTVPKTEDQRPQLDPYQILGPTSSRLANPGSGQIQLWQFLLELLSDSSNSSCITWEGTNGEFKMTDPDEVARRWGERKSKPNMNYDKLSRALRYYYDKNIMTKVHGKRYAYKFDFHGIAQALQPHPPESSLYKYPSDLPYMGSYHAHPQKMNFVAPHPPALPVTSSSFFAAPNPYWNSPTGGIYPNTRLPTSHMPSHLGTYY
# Outline: as §1
# ELF1 = ELF1 (Homo sapiens, UniProt P32519 1-619); conditions: protein: recombinant; tags: N-terminal GST; dsDNA, one strand shown
# Chain of ELF1 (P32519 whole entry): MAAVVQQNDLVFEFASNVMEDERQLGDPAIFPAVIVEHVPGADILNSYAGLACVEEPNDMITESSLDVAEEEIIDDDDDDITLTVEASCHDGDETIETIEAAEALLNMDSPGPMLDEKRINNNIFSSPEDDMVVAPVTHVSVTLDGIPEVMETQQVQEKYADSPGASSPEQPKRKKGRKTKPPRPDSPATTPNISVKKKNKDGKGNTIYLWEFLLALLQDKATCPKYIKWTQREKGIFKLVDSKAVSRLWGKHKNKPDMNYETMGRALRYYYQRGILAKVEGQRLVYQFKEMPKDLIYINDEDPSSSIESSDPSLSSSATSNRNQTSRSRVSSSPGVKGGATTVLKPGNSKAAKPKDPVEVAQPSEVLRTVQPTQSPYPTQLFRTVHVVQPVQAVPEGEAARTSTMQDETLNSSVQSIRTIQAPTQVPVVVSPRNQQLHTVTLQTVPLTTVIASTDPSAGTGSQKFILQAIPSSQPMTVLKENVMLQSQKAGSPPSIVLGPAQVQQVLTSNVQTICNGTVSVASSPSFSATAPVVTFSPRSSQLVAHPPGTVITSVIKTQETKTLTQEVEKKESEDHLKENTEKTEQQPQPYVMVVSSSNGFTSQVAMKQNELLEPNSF
# Outline: as §1
# EHF = biological target: T5, EHF (Homo sapiens, UniProt Q9NZC4 1-300); conditions: protein: recombinant; tags: N-terminal GST; dsDNA, one strand shown
# T5 sequence: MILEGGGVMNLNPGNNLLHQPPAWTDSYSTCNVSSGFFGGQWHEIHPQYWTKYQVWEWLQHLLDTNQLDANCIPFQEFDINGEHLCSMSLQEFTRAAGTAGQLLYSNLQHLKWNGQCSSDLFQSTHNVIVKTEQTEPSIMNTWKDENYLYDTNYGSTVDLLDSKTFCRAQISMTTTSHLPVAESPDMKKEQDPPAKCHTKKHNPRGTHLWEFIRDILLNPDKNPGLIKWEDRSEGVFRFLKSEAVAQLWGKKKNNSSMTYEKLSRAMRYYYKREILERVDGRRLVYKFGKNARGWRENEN
# Outline: as §1
# SPI1 = SPI1 (Homo sapiens, UniProt P17947 1-270); conditions: protein: recombinant; tags: N-terminal GST; dsDNA, one strand shown
# Outline: as §1
# SPIB = SPIB (Homo sapiens, UniProt Q01892 1-262); conditions: protein: recombinant; tags: N-terminal GST; dsDNA, one strand shown
# Chain of SPIB (Q01892 whole entry): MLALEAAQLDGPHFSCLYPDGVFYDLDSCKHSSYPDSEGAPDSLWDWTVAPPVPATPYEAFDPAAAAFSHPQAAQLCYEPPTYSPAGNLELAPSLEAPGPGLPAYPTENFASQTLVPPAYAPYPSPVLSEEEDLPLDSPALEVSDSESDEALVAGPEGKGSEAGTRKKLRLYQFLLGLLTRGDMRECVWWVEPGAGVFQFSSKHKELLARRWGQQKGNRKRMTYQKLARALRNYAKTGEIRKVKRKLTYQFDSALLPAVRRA
# Outline: as §1
# ELK3 = biological target: T6, ELK3 (Homo sapiens, UniProt P41970 1-407); conditions: protein: recombinant; tags: N-terminal GST; dsDNA, one strand shown
# T6 sequence: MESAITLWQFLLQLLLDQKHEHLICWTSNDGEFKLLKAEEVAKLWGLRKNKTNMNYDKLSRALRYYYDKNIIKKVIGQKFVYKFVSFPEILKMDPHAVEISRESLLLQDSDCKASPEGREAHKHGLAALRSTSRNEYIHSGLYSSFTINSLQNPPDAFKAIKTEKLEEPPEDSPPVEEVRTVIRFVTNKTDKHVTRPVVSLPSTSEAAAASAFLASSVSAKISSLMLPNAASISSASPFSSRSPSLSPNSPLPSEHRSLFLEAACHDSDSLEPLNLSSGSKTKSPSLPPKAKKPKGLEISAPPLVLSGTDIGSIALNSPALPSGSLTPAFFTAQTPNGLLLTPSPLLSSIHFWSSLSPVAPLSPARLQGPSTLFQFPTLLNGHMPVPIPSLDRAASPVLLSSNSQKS
# Outline: as §1
# FEV = biological target: T7, FEV (Homo sapiens, UniProt Q99581 1-238); conditions: protein: recombinant; tags: N-terminal GST; dsDNA, one strand shown
# T7 sequence: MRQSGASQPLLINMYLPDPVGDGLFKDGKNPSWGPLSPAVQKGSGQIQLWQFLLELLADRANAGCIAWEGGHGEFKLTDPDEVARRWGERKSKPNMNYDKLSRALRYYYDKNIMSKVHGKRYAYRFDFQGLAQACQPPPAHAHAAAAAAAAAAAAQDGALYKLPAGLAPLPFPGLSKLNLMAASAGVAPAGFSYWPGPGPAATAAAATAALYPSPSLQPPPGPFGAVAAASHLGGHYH
# Outline: as §1
# ETV5 = ETV5 (Homo sapiens, UniProt P41161 1-510); conditions: protein: recombinant; tags: N-terminal GST; dsDNA, one strand shown
# Chain of ETV5 (P41161 whole entry): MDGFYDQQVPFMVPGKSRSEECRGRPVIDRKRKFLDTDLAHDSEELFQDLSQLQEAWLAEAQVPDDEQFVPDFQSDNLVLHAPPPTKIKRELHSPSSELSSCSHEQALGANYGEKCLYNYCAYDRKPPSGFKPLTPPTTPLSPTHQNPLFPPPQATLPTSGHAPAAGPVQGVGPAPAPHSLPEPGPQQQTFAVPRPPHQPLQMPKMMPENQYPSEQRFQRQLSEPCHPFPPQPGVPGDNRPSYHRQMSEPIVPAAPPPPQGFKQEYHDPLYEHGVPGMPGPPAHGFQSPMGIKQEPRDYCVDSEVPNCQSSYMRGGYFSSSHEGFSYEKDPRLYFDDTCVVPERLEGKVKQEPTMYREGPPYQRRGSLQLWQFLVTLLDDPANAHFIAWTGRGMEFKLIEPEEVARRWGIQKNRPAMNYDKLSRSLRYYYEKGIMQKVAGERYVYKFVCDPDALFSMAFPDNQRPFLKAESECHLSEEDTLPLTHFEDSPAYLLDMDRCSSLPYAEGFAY
# Outline: as §1
# HSF1 = HSF1 (Homo sapiens, UniProt Q00613 1-529); conditions: protein: recombinant; tags: N-terminal GST; chain copies: 3; dsDNA, one strand shown
# Chain of HSF1 (Q00613 whole entry): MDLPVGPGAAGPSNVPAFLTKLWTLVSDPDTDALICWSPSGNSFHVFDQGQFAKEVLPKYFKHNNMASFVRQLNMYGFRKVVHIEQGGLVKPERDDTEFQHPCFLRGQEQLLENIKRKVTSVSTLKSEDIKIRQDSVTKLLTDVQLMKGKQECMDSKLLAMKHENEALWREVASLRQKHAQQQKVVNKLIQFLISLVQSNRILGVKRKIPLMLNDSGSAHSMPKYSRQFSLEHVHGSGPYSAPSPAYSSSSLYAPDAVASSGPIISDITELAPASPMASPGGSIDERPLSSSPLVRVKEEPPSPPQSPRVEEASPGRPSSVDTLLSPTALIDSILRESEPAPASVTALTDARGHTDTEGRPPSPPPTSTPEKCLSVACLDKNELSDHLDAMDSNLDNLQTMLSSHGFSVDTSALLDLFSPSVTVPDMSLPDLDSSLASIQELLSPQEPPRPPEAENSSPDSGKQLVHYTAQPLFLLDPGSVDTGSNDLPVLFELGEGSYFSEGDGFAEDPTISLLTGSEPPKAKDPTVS
# Outline: as §1
# SPIC = biological target: T8, SPIC (Homo sapiens, UniProt Q8N5J4 1-248); conditions: protein: recombinant; tags: N-terminal GST; dsDNA, one strand shown
# T8 sequence: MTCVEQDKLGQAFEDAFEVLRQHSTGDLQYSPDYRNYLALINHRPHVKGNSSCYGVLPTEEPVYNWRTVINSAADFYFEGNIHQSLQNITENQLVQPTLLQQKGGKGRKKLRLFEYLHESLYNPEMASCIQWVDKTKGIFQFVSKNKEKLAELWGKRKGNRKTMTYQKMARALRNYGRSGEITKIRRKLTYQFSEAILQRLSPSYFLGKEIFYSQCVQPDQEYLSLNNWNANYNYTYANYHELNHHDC
# Outline: as §1
# ELF4 = ELF4 (Homo sapiens, UniProt Q99607 1-663); conditions: protein: recombinant; tags: N-terminal GST; dsDNA, one strand shown
# Chain of ELF4 (Q99607 whole entry): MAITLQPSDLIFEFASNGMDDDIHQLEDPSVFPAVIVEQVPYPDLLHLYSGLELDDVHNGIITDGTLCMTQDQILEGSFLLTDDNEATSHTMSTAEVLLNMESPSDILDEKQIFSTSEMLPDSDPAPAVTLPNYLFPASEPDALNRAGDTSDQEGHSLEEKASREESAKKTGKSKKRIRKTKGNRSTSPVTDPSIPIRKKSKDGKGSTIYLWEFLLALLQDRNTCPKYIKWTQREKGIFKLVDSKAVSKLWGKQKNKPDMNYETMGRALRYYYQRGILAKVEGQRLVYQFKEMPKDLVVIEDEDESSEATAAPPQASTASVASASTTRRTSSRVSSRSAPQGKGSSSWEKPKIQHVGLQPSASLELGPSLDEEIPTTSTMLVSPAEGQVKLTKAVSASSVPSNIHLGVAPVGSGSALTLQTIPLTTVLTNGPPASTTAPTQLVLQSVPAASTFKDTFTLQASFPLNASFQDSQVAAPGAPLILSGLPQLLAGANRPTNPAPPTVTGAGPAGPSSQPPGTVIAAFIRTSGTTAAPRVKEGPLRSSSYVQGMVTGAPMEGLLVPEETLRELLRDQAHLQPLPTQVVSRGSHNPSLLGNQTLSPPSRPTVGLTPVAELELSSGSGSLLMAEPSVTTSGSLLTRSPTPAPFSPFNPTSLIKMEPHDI
# Outline: as §1
# ELK4 = biological target: T9, ELK4 (Homo sapiens, UniProt P28324-2 1-405); conditions: protein: recombinant; tags: N-terminal GST; dsDNA, one strand shown
# T9 sequence: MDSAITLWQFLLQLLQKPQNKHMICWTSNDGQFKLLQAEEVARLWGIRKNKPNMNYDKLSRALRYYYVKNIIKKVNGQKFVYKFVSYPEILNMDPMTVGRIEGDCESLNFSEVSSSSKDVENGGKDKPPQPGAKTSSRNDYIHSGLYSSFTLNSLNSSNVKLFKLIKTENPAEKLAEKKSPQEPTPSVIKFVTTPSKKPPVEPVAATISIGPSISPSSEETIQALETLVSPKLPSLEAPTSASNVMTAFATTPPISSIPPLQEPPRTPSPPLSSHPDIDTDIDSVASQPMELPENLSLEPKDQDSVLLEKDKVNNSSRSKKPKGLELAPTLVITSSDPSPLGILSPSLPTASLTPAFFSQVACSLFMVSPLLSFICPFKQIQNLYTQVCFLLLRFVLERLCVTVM
# Outline: as §1
# ETV2 = biological target: T10, ETV2 (Homo sapiens, UniProt O00321 1-342); conditions: protein: recombinant; tags: N-terminal GST; dsDNA, one strand shown
# T10 sequence: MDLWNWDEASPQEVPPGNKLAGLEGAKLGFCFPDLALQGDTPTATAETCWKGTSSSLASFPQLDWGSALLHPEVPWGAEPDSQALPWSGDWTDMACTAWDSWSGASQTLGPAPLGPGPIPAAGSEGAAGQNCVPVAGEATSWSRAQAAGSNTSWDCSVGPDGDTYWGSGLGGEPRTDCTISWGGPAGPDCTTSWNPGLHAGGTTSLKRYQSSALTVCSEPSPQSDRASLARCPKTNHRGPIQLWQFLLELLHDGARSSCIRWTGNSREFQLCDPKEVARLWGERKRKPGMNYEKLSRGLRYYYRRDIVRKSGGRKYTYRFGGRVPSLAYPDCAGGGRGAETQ
# Outline: as §1
# ELF3 = biological target: T11, ELF3 (Homo sapiens, UniProt P78545 1-371); conditions: protein: recombinant; tags: N-terminal GST; dsDNA, one strand shown
# T11 sequence: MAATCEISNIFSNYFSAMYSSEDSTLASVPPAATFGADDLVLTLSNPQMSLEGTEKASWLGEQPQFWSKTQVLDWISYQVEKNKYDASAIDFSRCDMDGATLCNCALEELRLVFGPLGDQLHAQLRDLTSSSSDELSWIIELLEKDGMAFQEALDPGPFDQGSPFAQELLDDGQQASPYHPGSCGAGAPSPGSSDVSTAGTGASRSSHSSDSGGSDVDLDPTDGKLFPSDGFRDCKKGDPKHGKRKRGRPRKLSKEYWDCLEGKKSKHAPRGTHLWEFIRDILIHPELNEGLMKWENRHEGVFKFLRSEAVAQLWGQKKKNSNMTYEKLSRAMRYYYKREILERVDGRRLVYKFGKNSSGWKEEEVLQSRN
# Outline: as §1
# CRX = CRX (Homo sapiens, UniProt O43186 1-299); conditions: protein: recombinant; tags: N-terminal GST; dsDNA, one strand shown
# Chain of CRX (O43186 whole entry): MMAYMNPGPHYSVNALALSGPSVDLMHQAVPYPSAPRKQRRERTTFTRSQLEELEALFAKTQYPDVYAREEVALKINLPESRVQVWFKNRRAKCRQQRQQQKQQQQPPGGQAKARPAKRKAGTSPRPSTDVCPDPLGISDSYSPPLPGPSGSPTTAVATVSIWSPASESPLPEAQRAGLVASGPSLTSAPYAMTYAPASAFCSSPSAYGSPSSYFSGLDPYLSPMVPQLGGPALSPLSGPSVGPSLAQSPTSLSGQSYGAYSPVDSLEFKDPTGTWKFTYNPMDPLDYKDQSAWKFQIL
# Outline: as §1
# ETV1 = ETV1 (Homo sapiens, UniProt P50549 1-477); conditions: protein: recombinant; tags: N-terminal GST; dsDNA, one strand shown
# Chain of ETV1 (P50549 whole entry): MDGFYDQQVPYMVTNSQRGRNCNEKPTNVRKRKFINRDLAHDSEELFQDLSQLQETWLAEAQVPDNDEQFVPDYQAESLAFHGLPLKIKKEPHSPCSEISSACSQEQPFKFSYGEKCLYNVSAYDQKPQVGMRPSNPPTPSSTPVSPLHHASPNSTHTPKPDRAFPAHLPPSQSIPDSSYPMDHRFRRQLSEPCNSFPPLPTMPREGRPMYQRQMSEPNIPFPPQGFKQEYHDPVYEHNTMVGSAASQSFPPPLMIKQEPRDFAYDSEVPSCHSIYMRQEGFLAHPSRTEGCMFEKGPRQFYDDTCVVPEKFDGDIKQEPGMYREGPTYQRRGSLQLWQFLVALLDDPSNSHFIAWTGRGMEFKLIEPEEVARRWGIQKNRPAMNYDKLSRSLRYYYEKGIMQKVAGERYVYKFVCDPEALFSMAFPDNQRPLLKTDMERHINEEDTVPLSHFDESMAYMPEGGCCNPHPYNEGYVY
# Outline: as §1
sequence,measurement,setting,value
TATTCC,binding signal,FLI1,"1.65 fold enrichment (6-mer frequency, TF over GST control)"
same,binding signal,ELK1,"1.68 fold enrichment (6-mer frequency, TF over GST control)"
same,binding signal,GABPA,"1.6 fold enrichment (6-mer frequency, TF over GST control)"
same,binding signal,ERG,"1.52 fold enrichment (6-mer frequency, TF over GST control)"
same,binding signal,ELF1,"1.59 fold enrichment (6-mer frequency, TF over GST control)"
same,binding signal,EHF,"1.58 fold enrichment (6-mer frequency, TF over GST control)"
same,binding signal,SPI1,"1.48 fold enrichment (6-mer frequency, TF over GST control)"
same,binding signal,SPIB,"1.49 fold enrichment (6-mer frequency, TF over GST control)"
same,binding signal,ELK3,"1.56 fold enrichment (6-mer frequency, TF over GST control)"
same,binding signal,FEV,"1.61 fold enrichment (6-mer frequency, TF over GST control)"
same,binding signal,ETV5,"1.72 fold enrichment (6-mer frequency, TF over GST control)"
same,binding signal,HSF1,"2.11 fold enrichment (6-mer frequency, TF over GST control)"
same,binding signal,SPIC,"1.74 fold enrichment (6-mer frequency, TF over GST control)"
same,binding signal,ELF4,"1.62 fold enrichment (6-mer frequency, TF over GST control)"
same,binding signal,ELK4,"1.44 fold enrichment (6-mer frequency, TF over GST control)"
same,binding signal,ETV2,"1.68 fold enrichment (6-mer frequency, TF over GST control)"
same,binding signal,ELF3,"1.5 fold enrichment (6-mer frequency, TF over GST control)"
same,binding signal,CRX,"1.77 fold enrichment (6-mer frequency, TF over GST control)"
same,binding signal,ETV1,"1.52 fold enrichment (6-mer frequency, TF over GST control)"

# Source: paper PMC7862700, “An all-to-all approach to the identification of sequence-specific readers for epigenetic DNA modifications on cytosine”
